Potency data for nine compounds are collected here from PubChem BioAssay (NCATS).

Assay [1] can be described thus: Primary qHTS for inhibitors of nuclear receptor binding SET domain protein 2 (NSD2) in an isogenic RCH-ACV NSD2 p.E1099K mutant (9B) (AID 1645876). Note: nearly all actives have a fitted effect of over 70% in size. Note: potency is the fitted concentration of half-maximal effect.
Assay [2] is described as follows: Primary qHTS for inhibitors of nuclear receptor binding SET domain protein 2 (NSD2) in an RCH-ACV wild type WT cells (2C) (AID 1645877). Note: nearly all actives have a fitted effect of over 70% in size. Note: potency is the fitted concentration of half-maximal effect.
Assay [3] in a line: Primary qHTS for small molecule stabilizers of the endoplasmic reticulum resident proteome: Secreted ER Calcium Modulated Protein (SERCaMP) assay (AID 1508630). The gist of the method: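 The SH-SY5Y reporter protocol was run at 3 concentrations up to 38.3 uM (primary) or 11 concentrations (follow-up): 16 h compound, 100 nM thapsigargin for 4 h, then extracellular luciferase luminescence.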
In general terms: qHTS replaces the single test concentration by a dilution series.

The target of assay [4] is Cytochrome P450 2D6 (Homo sapiens) (UniProt P10635). Put plainly: Cytochrome P450 family 2 subfamily D member 6 (CYP2D6) small molecule antagonists: luciferase biochemical (cell-free) qHTS assay (AID 1645840; active = well fitted curve in the direction sought with a large enough effect in the repeat runs; an effect the other way counts as inactive or inconclusive; note: nearly all actives have a fitted effect of over 55% in size; note: potency is the fitted concentration of half-maximal effect). A digest of the protocol:
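P450-Glo CYP2D6 system: proluciferin substrate converted by enzyme to luciferin, read by luminescence proportional to activity. Enzyme-substrate mix with compound 10 min at room temperature, then NADPH regeneration 1 h before detection reagent.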

For assay [5], the target named is Cytochrome P450 2C9 (Homo sapiens) (UniProt P11712). Put plainly: Cytochrome P450 family 2 subfamily C member 9 (CYP2C9) small molecule antagonists: luciferase biochemical (cell-free) qHTS assay (AID 1645842; active = well fitted curve in the direction sought with a large enough effect in the repeat runs; an effect the other way counts as inactive or inconclusive; note: nearly all actives have a fitted effect of over 55% in size; note: potency is the fitted concentration of half-maximal effect). A digest of the protocol:
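P450-Glo CYP2C9 system: proluciferin substrate with enzyme in mix containing 0.4% BSA, 10 min at room temperature, then NADPH regeneration solution added and incubated 1 h at 37C. Detection reagent stopped reaction; luminescence read after 20 min as RLU.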

The target of assay [6] is Cytochrome P450 3A4 (Homo sapiens) (UniProt P08684). The experiment in a line: Cytochrome P450 family 3 subfamily A member 4 (CYP3A4) small molecule antagonists: luciferase qHTS assay (AID 1645841; active = well fitted curve in the direction sought with a large enough effect in the repeat runs; an effect the other way counts as inactive or inconclusive; note: nearly all actives have a fitted effect of over 45% in size). A digest of the protocol: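 Luminescent CYP3A4 activity readout: compounds plus enzyme-substrate mix 10 min at room temperature, reaction started with NADPH regenerating system for 1 h, stopped with detection reagent, read after 20 min. Ketoconazole served as control.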
Chain of Cytochrome P450 3A4 (Homo sapiens) (P08684 whole entry, looked up): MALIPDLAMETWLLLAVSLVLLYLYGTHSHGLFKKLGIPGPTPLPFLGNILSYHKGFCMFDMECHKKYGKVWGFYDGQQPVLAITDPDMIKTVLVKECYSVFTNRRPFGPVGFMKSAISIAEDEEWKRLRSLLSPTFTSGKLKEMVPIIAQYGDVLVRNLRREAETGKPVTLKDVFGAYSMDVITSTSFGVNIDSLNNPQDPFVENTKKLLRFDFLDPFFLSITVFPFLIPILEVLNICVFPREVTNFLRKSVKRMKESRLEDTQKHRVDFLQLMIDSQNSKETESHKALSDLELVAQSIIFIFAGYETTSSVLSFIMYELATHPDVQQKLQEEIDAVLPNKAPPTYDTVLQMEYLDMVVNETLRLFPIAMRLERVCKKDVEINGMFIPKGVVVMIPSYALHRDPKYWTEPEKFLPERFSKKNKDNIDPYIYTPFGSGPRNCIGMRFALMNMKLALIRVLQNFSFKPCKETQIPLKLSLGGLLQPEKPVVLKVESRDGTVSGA

Assay [7] deals with Papain (Carica papaya) (UniProt P00784). The experiment in a line: Primary qHTS assay for inhibitors of the protease papain (AID 1645873).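 Note: papain turnover of Z-FR-AMC read as the AMC fluorescence gain over 10 min; series mostly up to about 50 µM.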
Chain of Papain (Carica papaya) (P00784 whole entry, looked up): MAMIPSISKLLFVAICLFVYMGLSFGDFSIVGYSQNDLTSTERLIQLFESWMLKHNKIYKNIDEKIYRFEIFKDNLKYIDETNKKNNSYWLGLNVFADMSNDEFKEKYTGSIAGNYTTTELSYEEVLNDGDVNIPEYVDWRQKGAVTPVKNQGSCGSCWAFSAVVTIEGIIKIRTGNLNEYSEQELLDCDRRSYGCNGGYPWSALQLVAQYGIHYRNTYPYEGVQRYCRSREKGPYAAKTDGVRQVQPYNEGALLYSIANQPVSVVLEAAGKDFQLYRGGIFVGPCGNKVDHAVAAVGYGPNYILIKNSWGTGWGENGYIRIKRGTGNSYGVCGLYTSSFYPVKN

SMILES strings stand for the structures. “And” between values parts separate entries of the source, which are not always exact repeats. Equal entries are not always repeated. Inconclusive results are not listed. The source made the active and inactive calls. Unless noted, calls come from the whole dose curve; as a rule, active = well fitted curve in the direction sought with a large enough effect; inconclusive = small, poorly fitted or top-dose-only effect, or another doubt; inactive = no such curve, though single readings can be large; an effect the other way counts as inactive or inconclusive.

Chain of Cytochrome P450 2D6 (Homo sapiens) (P10635 whole entry, looked up): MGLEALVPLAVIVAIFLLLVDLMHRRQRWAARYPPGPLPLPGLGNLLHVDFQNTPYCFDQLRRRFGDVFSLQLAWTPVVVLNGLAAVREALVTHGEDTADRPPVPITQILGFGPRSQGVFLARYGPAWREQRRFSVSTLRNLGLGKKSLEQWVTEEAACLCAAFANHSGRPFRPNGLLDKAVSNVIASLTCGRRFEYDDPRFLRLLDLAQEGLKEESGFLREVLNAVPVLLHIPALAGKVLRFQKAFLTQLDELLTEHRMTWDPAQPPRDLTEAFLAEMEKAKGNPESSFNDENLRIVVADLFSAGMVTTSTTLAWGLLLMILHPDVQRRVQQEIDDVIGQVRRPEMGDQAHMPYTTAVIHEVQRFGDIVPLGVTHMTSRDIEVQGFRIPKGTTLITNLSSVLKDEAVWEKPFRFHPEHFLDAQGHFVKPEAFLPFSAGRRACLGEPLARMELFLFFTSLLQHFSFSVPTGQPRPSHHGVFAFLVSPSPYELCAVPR
Chain of Cytochrome P450 2C9 (Homo sapiens) (P11712 whole entry, looked up): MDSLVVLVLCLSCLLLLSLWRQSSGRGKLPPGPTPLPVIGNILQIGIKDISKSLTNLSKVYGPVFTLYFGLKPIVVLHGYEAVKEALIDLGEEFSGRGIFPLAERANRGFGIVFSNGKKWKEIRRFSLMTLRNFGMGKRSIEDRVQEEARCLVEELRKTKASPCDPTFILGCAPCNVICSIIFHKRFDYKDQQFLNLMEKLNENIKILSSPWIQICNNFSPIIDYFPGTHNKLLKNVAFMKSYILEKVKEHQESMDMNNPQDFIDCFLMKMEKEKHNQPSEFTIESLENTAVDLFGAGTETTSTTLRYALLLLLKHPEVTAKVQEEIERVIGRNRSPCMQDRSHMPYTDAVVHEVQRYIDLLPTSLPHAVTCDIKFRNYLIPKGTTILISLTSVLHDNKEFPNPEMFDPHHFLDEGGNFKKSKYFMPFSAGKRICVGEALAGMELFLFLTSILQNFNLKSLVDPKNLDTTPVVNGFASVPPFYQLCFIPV

`COc1ccccc1[C@H](c1cccc2ccccc12)[C@@](C)(C#N)C(=O)N1CCC(c2cccc(C(F)(F)F)c2)CC1`: the Potency entry in assay [1] and in assay [2] was “inactive” throughout.
Take `Cc1ccc(NC(=O)c2cccc(C(C)(C)C#N)c2)cc1Nc1ccc2ncn(C)c(=O)c2c1`: the Potency entry in assay [3] was “inactive”. The Potency was 12 µM (active) in assay [4], 8.49 µM (active) in assay [5] and 10.5 µM (active) in assay [1].
In the case of `Cc1ccc2c(c1)C(=O)[C@@]1(O)CCN(c3ccccc3)C1=N2`, the Potency entry in assay [3] and in assay [4] was “inactive” each time.
Take `S=C(NCc1ccc2c(c1)OCO2)N1CCN(c2ncnc3c2oc2ccccc23)CC1`: in assay [3], the Potency entry is “inactive”. The figures for the Potency in assay [4], in assay [5] and in assay [1] were 4.77 µM (active), 2.13 µM (active) and 13.2 µM (active), respectively.
For the compound `COc1ccc([C@@H]2CC(=O)c3c(O)cc(O[C@@H]4O[C@H](CO[C@@H]5O[C@@H](C)[C@H](O)[C@@H](O)[C@@H]5O)[C@@H](O)[C@H](O)[C@@H]4O)cc3O2)cc1O`, the Potency result in assay [3], in assay [4] and in assay [5] was “inactive” in each case.
As to `OCCC#Cc1nc(-c2ccc(F)cc2)c(-c2ccncc2)n1CCCc1ccccc1`, the Potency result in assay [3] is “inactive”. In addition, the Potency in assay [1] was 16.4 µM (active) and 11.8 µM (active); in assay [2] it was 18.4 µM (active) and 9.34 µM (active).
`COc1ccc(-c2c(-c3ccc(O)cc3O)n[nH]c2C)cc1`: the Potency result in assay [3], in assay [1] and in assay [2] was “inactive” each time. Further, the Potency was 4.47 µM (active) in assay [4] and 3.55 µM (active) in assay [5].
As for `N=c1nc(N2CCCCC2)cc(N)n1O`, the Potency entry in assay [3], in assay [6], in assay [5], in assay [7], in assay [1] and in assay [2] was “inactive” in each case. Moreover, in assay [4], the Potency was 7.76 µM (active).
`Cc1n[nH]c(C)c1Cc1sc2c(c1C(=O)N1C[C@H](O)CO1)c(=O)n(C)c(=O)n2CC(C)C`: the Potency entry in assay [1] was “inactive”.
